# Measurements taken from PubChem BioAssay (EPA / NIEHS).
# Values joined by “and” are separate entries in the source; they are usually repeats but may differ in a detail not shown here. Equal entries are not always repeated. Inconclusive results are not listed. Active and inactive are the calls of the source. Rule for the calls, unless noted: active = hit-call score of the fitted dose curve at least 0.9, where 1 is the maximum; inconclusive = response in the unintended direction; inactive = score below 0.9.
# Key:
# [1] = target: Androgen receptor (Homo sapiens) (UniProt P10275); assay: ATG_AR_TRANS: Attagene TRANS-FACTORIAL HepG2 Assay for human Androgen Receptor (AR) (AID 2282973); details: HepG2 Attagene TRANS-FACTORIAL AR reporter transcription
# Androgen receptor (Homo sapiens), sequence (P10275 whole entry, looked up, the tested form may be a part): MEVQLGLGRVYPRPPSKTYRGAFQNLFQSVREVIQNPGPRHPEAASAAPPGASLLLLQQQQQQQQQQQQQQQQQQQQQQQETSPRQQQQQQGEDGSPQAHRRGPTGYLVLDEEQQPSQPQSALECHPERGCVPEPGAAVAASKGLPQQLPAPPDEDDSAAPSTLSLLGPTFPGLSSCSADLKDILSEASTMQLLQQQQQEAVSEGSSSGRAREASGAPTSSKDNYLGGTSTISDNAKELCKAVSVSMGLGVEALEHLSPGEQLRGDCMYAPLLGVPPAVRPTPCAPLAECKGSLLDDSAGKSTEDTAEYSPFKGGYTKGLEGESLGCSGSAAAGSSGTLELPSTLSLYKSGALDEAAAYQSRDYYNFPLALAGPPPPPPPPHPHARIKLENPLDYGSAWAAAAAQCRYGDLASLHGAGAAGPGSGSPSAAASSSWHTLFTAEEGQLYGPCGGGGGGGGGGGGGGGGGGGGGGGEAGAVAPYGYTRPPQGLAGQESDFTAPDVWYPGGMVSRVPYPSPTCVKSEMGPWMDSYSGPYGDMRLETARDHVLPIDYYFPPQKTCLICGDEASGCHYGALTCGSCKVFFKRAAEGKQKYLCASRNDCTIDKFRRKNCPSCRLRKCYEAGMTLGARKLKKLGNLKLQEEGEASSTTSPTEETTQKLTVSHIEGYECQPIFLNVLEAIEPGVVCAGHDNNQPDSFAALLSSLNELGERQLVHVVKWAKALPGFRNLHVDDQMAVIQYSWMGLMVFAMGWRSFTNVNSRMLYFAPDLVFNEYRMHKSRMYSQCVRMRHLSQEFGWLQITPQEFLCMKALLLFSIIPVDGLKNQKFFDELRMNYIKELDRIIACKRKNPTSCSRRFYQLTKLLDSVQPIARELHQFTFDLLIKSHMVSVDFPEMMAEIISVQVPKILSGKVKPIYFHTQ
# Method in brief: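 Transfected HepG2, 24 h treatment, chimeric NR-Gal4 driving GAL4-UAS reporters. mRNA induction by RT-PCR/capillary electrophoresis fluorescence; DMSO as negative control and baseline.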
# [2] = Tanguay_ZF_120hpf_MUSC: Oregon State University Tanguay Lab 120 Hour Post-fertilization zebrafish Assay for Muscle Malformation (AID 2284401; active = hit-call score of the fitted dose curve at least 0.9, where 1 is the maximum; inactive = score below 0.9)
# Method in brief: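 Scored as a binary brightfield endpoint at 120 hpf, fitted versus DMSO. Single dechorionated wild-type (Tropical 5D) zebrafish embryos per well, statically exposed at 28C from 6 hpf onward with final DMSO 0.64%.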
# rat CYP2B1, gene 24300 = assay: NVS_ADME_rCYP2B1: NovaScreen (NVS) CYP450-related Enzyme Activity (ADME) Assay for rat CYP2B1 (AID 2283117)
# Method in brief: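 Cell-free fluorescence enzyme assay, recombinant rat CYP2B1, 0.75 h after dosing. Single-concentration duplicates at 10 uM preceded concentration series (max 20 uM) for actives; acetonitrile as negative-control baseline.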
# [3] = CCTE_Harrill_HTTr_Apoptosis_PRF_DMEM_12hr: (Pilot) CCTE's 12-hour Apoptosis Assessment for the High-Throughput Transcriptomics (HTTr) Platform, in MCF-7 cells cultured in phenol red-free DMEM + 10% charcoal-stripped fetal bovine serum, Harrill Lab (AID 2283985; active = hit-call score of the fitted dose curve at least 0.9, where 1 is the maximum; inactive = score below 0.9)
# Method in brief: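 Caspase-3/7 activity by CellEvent Green high content imaging after 12 h compound exposure (eight concentrations) in MCF-7 grown in phenol red-free DMEM plus 10% charcoal-stripped serum; DMSO as baseline.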
# [4] = target: rat CYP2C12, Cyp2c12 (gene 25011) (UniProt P11510); assay: NVS_ADME_rCYP2C12: NovaScreen (NVS) CYP450-related Enzyme Activity (ADME) Assay for rat CYP2C12 (AID 2283119)
# rat CYP2C12, Cyp2c12 (gene 25011), sequence (P11510 whole entry, looked up): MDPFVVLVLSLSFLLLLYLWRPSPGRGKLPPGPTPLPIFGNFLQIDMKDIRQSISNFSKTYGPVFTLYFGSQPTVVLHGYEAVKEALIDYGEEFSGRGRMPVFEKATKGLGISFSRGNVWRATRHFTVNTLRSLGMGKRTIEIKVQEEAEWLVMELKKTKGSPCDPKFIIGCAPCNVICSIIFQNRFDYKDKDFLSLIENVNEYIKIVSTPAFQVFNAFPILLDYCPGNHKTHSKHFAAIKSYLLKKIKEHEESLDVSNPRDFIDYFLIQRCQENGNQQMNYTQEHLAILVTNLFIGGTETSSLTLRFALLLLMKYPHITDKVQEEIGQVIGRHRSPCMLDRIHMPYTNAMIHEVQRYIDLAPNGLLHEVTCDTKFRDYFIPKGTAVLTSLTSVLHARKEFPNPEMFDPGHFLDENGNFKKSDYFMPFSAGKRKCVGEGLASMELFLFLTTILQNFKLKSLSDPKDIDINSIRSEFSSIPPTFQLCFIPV
# Method in brief: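 Fluorescent-substrate turnover by recombinant rat CYP2C12, measured at 0.5 h, normalized to acetonitrile vehicle. Chemicals screened first at a single 10 uM concentration in duplicate, with concentration series for actives.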
# [5] = target: rat CYP2D1, Cyp2d1 (gene 266684) (UniProt P10633); assay: NVS_ADME_rCYP2D1: NovaScreen (NVS) CYP450-related Enzyme Activity (ADME) Assay for rat CYP2D1 (AID 2283122)
# rat CYP2D1, Cyp2d1 (gene 266684), sequence (P10633 whole entry, looked up): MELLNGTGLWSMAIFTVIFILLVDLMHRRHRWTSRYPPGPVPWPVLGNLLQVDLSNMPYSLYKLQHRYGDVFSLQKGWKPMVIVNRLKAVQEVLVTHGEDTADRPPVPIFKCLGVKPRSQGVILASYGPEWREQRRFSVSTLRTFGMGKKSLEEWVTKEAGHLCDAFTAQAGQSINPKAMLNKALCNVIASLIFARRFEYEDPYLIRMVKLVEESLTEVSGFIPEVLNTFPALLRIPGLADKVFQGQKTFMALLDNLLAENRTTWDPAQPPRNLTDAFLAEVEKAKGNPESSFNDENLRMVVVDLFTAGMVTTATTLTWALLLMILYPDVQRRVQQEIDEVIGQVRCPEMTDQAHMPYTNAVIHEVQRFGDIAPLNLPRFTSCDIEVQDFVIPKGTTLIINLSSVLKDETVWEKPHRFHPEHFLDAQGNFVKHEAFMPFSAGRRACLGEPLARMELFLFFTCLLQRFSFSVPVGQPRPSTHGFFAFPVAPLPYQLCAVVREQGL
# Method in brief: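 Rat CYP2D1 enzyme activity measured by fluorescence intensity in a cell-free format, 0.75 h post-dosing, acetonitrile as negative control. Screening at 10 uM in duplicate, with actives followed in concentration series up to 20 uM.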
# [6] = target: human CYP2C8, CYP2C8 (gene 1558) (UniProt P10632); assay: NVS_ADME_hCYP2C8: NovaScreen (NVS) CYP450-related Enzyme Activity (ADME) Assay for human CYP2C8 (AID 2283104; active = hit-call score of the fitted dose curve at least 0.9, where 1 is the maximum; inactive = score below 0.9)
# Method in brief: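 Fluorescence readout of substrate turnover by recombinant CYP2C8 after 0.5 h, baseline acetonitrile. Single-concentration duplicate screen at 10 uM preceded singleton concentration series (max 20 uM) for compounds passing the inhibition threshold.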
# [7] = target: human Ephrin type-B Receptor 2 (EphB2), EPHB2 (gene 2048) (UniProt P29323); assay: NVS_ENZ_hEphB2: NovaScreen (NVS) Enzymatic Assay for human Ephrin type-B Receptor 2 (EphB2) (AID 2283156)
# Method in brief: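 Compounds were first tested in duplicate at 25 uM, with hits rerun singly in concentration series up to 50 uM. Enzyme activity on fluorescent substrate was read at 1 h by mobility-shift separation, scored as signal loss relative to DMSO.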
# [8] = target: human Fibroblast Growth Factor Receptor 1 (FGFR1), FGFR1 (gene 2260) (UniProt P11362); assay: NVS_ENZ_hFGFR1: NovaScreen (NVS) Enzymatic Assay for human Fibroblast Growth Factor Receptor 1 (FGFR1) (AID 2283159);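 note: hits lower the signal so potencies describe inhibitors of the kinase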
# human Fibroblast Growth Factor Receptor 1 (FGFR1), FGFR1 (gene 2260), sequence (P11362 whole entry, looked up): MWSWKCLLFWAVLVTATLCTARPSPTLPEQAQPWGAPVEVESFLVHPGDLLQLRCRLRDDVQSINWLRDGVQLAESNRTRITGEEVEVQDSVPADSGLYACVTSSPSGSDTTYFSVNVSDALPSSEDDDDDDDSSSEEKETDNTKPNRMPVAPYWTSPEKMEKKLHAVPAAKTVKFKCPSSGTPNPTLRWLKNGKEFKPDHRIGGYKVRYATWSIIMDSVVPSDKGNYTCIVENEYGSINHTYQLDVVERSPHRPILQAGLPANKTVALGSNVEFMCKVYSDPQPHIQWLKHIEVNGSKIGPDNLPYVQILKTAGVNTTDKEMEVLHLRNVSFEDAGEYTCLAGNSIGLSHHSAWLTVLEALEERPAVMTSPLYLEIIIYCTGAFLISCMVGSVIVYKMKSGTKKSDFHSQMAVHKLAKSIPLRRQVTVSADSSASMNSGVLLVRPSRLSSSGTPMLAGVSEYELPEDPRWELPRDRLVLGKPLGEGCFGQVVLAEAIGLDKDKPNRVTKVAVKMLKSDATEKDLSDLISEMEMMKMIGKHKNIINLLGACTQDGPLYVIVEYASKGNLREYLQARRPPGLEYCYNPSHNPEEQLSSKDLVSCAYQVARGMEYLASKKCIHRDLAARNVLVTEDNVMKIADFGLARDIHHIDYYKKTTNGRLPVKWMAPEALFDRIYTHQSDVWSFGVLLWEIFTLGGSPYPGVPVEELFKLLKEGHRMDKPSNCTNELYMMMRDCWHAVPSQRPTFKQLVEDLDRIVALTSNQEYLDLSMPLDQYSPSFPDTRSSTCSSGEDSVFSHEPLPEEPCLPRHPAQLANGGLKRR
# Method in brief: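 Cell-free recombinant kinase with fluorescent substrate, product separated by electrophoretic mobility shift; read 1 hour after dosing, loss of signal relative to DMSO. Initial screen in duplicate at 25 uM, actives followed in concentration series.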
# [9] = target: human NIMA (Never In Mitosis Gene A)-Related Kinase 2 (NEK2), NEK2 (gene 4751) (UniProt P51955); assay: NVS_ENZ_hNEK2: NovaScreen (NVS) Enzymatic Assay for human NIMA (Never In Mitosis Gene A)-Related Kinase 2 (NEK2) (AID 2283188)
# human NIMA (Never In Mitosis Gene A)-Related Kinase 2 (NEK2), NEK2 (gene 4751), sequence (P51955 whole entry, looked up): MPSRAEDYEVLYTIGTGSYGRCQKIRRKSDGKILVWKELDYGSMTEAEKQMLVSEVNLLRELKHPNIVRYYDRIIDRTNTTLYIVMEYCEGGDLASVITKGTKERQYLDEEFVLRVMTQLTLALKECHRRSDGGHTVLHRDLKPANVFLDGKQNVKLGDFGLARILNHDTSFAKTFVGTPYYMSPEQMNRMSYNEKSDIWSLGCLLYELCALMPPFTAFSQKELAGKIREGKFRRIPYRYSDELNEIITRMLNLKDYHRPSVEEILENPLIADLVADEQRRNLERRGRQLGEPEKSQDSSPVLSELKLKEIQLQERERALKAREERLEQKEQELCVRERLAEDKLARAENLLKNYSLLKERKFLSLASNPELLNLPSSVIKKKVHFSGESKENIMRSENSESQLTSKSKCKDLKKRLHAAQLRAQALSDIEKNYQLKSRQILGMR
# Method in brief: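 Compounds were first screened in duplicate at 25 uM, with actives followed up in concentration series. Recombinant NEK2 activity, cell-free, was read 1 h after dosing by fluorescence intensity after mobility-shift separation. Signal loss was scored against DMSO.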
# [10] = target: rat Monoamine Oxidase, MAO-B, Central (MAOBC), Maob (gene 25750) (UniProt P19643); assay: NVS_ENZ_rMAOBC: NovaScreen (NVS) Enzymatic Assay for rat Monoamine Oxidase, MAO-B, Central (MAOBC) (AID 2283238)
# rat Monoamine Oxidase, MAO-B, Central (MAOBC), Maob (gene 25750), sequence (P19643 whole entry, looked up): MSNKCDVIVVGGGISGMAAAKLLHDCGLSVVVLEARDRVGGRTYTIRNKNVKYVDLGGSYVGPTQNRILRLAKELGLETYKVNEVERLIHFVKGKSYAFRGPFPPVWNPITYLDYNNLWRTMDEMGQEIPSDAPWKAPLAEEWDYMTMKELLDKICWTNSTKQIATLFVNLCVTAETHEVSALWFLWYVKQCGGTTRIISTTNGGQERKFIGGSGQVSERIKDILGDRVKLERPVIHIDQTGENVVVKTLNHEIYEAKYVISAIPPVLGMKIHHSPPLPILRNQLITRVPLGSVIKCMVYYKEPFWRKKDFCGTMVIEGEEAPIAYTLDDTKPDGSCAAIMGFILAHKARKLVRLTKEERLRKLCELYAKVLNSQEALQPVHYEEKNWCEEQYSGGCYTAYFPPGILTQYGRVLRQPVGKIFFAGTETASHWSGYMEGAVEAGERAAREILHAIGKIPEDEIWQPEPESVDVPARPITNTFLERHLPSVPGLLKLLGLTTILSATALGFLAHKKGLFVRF
# Method in brief: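 Here MAO-B activity in rat brain preparations is quantified radiometrically, counts taken at 1.17 hours. Concentration-response runs reach 50 uM, with plate controls, and values are fitted as loss of signal from the DMSO baseline.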
# [11] = test system: rat Monoamine Oxidase, MAO-A, Central (MAOAC), gene 29253; assay: NVS_ENZ_rMAOAC: NovaScreen (NVS) Enzymatic Assay for rat Monoamine Oxidase, MAO-A, Central (MAOAC) (AID 2283243);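 note: potency refers to inhibition seen as signal drop below DMSO baseline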
# Method in brief: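 Single-concentration duplicate testing at 25 uM, then concentration-response for actives, in a lysate-based radiodetection MAO-A activity assay from rat brain. Enzyme activity measured 1.5 hours post-dosing; DMSO served as negative control and baseline.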
# [12] = target: Norway rat Vesicular Monoamine Transporter (VMAT2), neurotransmitter transporter, Slc18a2 (gene 25549) (UniProt Q01827); assay: NVS_TR_rVMAT2: NovaScreen (NVS) Transporter Assay for Norway rat Vesicular Monoamine Transporter (VMAT2), neurotransmitter transporter (AID 2283376);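 note: actives lower the bound radioligand signal below the DMSO level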
# Norway rat Vesicular Monoamine Transporter (VMAT2), neurotransmitter transporter, Slc18a2 (gene 25549), sequence (Q01827 whole entry, looked up): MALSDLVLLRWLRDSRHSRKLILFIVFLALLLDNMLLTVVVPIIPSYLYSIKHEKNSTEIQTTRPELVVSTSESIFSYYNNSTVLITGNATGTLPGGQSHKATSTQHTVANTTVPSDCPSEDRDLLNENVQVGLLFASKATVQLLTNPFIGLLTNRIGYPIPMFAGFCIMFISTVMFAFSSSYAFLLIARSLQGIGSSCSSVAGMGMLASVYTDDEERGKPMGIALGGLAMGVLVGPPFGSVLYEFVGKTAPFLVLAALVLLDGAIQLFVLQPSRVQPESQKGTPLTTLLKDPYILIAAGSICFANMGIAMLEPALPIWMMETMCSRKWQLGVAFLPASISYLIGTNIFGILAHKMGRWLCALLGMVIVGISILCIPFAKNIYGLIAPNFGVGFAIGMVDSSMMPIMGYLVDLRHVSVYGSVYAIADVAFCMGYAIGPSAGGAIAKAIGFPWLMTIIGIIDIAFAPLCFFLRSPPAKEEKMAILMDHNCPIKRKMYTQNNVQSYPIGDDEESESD
# Method in brief: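 Binding endpoint from rat forebrain tissue, cell-free; 1 h incubation; filtered radioligand counted; 25 uM duplicate primary then dose series; DMSO negative control.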
# [13] = test system: rat Monoamine Oxidase, MAO-A, Peripheral (MAOAP), gene 29253; assay: NVS_ENZ_rMAOAP: NovaScreen (NVS) Enzymatic Assay for rat Monoamine Oxidase, MAO-A, Peripheral (MAOAP) (AID 2283237)
# Method in brief: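 Scintillation counting tracked MAO-A activity in a cell-free rat liver mitochondrial membrane prep, read 1.17 hours after compound addition. Single-point duplicate testing at 25 uM preceded concentration-response follow-up; activity was fitted relative to DMSO.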
# [14] = target: human Peroxisome Proliferator-activated Receptor delta (PPARd), PPARD (gene 5467) (UniProt Q03181); assay: ATG_PPARd_TRANS: Attagene TRANS-FACTORIAL HepG2 Assay for human Peroxisome Proliferator-activated Receptor delta (PPARd) (AID 2283002)
# Method in brief: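 Multiplexed trans-activation format: HepG2 liver cells expressing exogenous NR-Gal4 chimeras and GAL4-UAS reporters were exposed for 24 h. Reporter mRNA was detected by RT-PCR with capillary electrophoresis fluorescence; activity fitted as gain of signal relative to DMSO.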
# [15] = target: Peroxisome proliferator-activated receptor gamma (Homo sapiens) (UniProt P37231); assay: ATG_PPARg_TRANS: Attagene TRANS-FACTORIAL HepG2 Assay for human Peroxisome Proliferator-activated Receptor-gamma (PPARg) (AID 2283007)
# Peroxisome proliferator-activated receptor gamma (Homo sapiens), sequence (P37231 whole entry, looked up): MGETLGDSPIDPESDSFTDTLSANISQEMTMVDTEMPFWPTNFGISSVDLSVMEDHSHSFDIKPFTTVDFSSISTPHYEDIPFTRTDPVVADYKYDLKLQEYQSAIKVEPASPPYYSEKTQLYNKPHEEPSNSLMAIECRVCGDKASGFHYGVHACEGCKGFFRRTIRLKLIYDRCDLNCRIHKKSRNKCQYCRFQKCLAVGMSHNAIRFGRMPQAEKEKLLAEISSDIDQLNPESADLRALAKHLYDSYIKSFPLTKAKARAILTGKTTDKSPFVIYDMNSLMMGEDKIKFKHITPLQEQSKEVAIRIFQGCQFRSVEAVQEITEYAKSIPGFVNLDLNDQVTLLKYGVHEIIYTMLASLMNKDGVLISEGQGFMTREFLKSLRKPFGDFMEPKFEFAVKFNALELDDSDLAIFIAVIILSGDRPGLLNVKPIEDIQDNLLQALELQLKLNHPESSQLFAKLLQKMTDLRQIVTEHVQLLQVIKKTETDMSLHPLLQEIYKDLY
# Method in brief: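 Human hepatoma HepG2, transient MRTU transfection, 24 h treatment. mRNA reporter signal by RT-PCR plus capillary electrophoresis, fluorescence detection; fitted for increase over DMSO negative control.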
# [16] = target: Nuclear receptor subfamily 1 group I member 2 (Homo sapiens) (UniProt O75469); assay: ATG_PXR_TRANS: Attagene TRANS-FACTORIAL HepG2 Assay for human Pregnane X Receptor (PXR) (AID 2283008)
# Method in brief: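 Trans-factorial format: exogenous NR-Gal4 fusion activity, not endogenous factor, in transfected human HepG2 liver cells. After 24 h dosing, RNA isolated, reverse-transcribed, amplified and resolved by capillary electrophoresis; induction scored versus DMSO.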
# [17] = target: sheep Cyclooxygenase-1 (Cox1), PTGS1 (gene 443551) (UniProt P05979); assay: NVS_ENZ_oCOX1: NovaScreen (NVS) Enzymatic Assay for sheep Cyclooxygenase-1 (Cox1) (AID 2283239);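 note: actives reduce cyclooxygenase activity so potencies are for inhibitors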
# Method in brief: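 Native ovine seminal vesicle protein serves as enzyme source in this biochemical assay. Colorimetric signal is recorded 0.66 h after chemical addition, and decreases versus the DMSO control define activity.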
# [18] = CCTE_Harrill_HTTr_Viability_MCF7: CCTE's 6-hour Cell Viability Assessment for the High-Throughput Transcriptomics (HTTr) Platform, in MCF-7 cells cultured in DMEM + 10% fetal bovine serum, Harrill Lab (AID 2284010; active = hit-call score of the fitted dose curve at least 0.9, where 1 is the maximum; inactive = score below 0.9)
# Method in brief: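 Propidium iodide exclusion, imaged by high-content analysis, gauged viability after a six-hour exposure across eight concentrations. Cells were MCF-7 grown in DMEM with 10% fetal bovine serum; fits run in both directions against DMSO.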
# [19] = CCTE_Harrill_HTTr_Apoptosis_MCF7: CCTE's 6-hour Apoptosis Assessment for the High-Throughput Transcriptomics (HTTr) Platform, in MCF-7 cells cultured in DMEM + 10% fetal bovine serum, Harrill Lab (AID 2284011; active = hit-call score of the fitted dose curve at least 0.9, where 1 is the maximum; inactive = score below 0.9)
# Method in brief: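 Cells are dosed with test chemicals at eight concentrations and imaged 6 hours later for caspase-3/7 activity using a green fluorogenic detection reagent. Activity is fitted in both directions against DMSO controls.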
smiles,measurement,setting,value
CCOC(=O)CC(=O)C(F)(F)C(F)(F)F,outcome,[1],inactive
same,outcome,[2],inactive
O=C(O)CCC(F)(F)C(F)(F)C(F)(F)C(F)(F)C(F)(F)C(F)(F)C(F)(F)F,outcome,[1],inactive
same,outcome,[2],inactive
FC(F)(F)C(F)(F)C(F)(F)C(F)(F)C(F)(F)C(F)(F)CC1CO1 (stereo not drawn),outcome,[1],inactive
same,outcome,[2],inactive
CCCCOC(=O)C(C)Oc1ccc(Oc2ccc(C(F)(F)F)cn2)cc1 (stereo not drawn),outcome,"rat CYP2B1, gene 24300",inactive
CC(=O)O[C@]1(C(C)=O)CC[C@H]2[C@@H]3C=C(Cl)C4=CC(=O)[C@@H]5C[C@@H]5[C@]4(C)[C@H]3CC[C@@]21C,outcome,"rat CYP2B1, gene 24300",inactive
same,outcome,[3],inactive
CC(C)(C)[C@@H](O)[C@@H](Cc1ccc(Cl)cc1)n1cncn1,AC50,"rat CYP2B1, gene 24300",1.35 µM (active)
same,AC50,[4],5.82 µM (active)
same,AC50,[5],5.84 µM (active)
C[C@]12CC[C@@H]3c4ccc(O)cc4CC[C@H]3[C@@H]1CC[C@@H]2O,AC50,"rat CYP2B1, gene 24300",14.1 µM (active)
same,outcome,[4],inactive
OC(O)(C(F)C(O)(O)C(F)(F)F)C(F)(F)F,outcome,[1],inactive
same,outcome,[2],inactive
O=S(=O)(OCCOC(F)(F)F)C(F)(F)F,outcome,[1],inactive
same,outcome,[2],inactive
OCC(F)(F)C(F)(F)C(F)(F)C(F)F,outcome,[1],inactive
same,outcome,[2],inactive
Oc1ccc(C(c2ccc(O)cc2)C(Cl)(Cl)Cl)cc1,AC50,[6],1.06 µM (active)
same,AC50,"rat CYP2B1, gene 24300",9.18 µM (active)
same,outcome,[4],inactive
same,AC50,[5],2.7 µM (active)
same,outcome,[7],inactive
same,AC50,[8],33.1 µM (active)
same,outcome,[9],inactive
same,outcome,[10],inactive
same,outcome,[11],inactive
same,AC50,[12],7.63 µM (active)
OCCC(F)(F)C(F)(F)C(F)(F)C(F)(F)F,outcome,[1],inactive
same,outcome,[2],inactive
C#CCOC(=O)[C@@H](C)Oc1ccc(Oc2ncc(Cl)cc2F)cc1,AC50,"rat CYP2B1, gene 24300",1.36 µM (active)
same,AC50,[5],3.73 µM (active)
O=C(CC(=O)C(F)(F)C(F)(F)C(F)(F)F)c1cccs1,outcome,[1],inactive
same,outcome,[2],inactive
O=c1c(-c2ccc(O)cc2)coc2cc(O)cc(O)c12,outcome,"rat CYP2B1, gene 24300",inactive
same,AC50,[13],3.49 µM (active)
same,AC50,[10],31.1 µM (active) and 25 µM (active)
same,AC50,[11],10.6 µM (active) and 12.2 µM (active) and 2.7 µM (active)
same,outcome,[12],inactive
O=[N+]([O-])c1ccccc1Cl,outcome,[14],inactive
same,outcome,[15],inactive
same,outcome,[16],inactive
same,outcome,[17],inactive
same,outcome,[12],inactive
same,outcome,[18],inactive
same,outcome,[19],inactive
